Shown are actives, neighbours in structure and some others; about 12% of the full set was active somewhere.
AMA1-RON2 inh = qHTS for Inhibitors of AMA1-RON; Towards Development of Antimalarial Drug Lead: Primary Screen; Plasmodium falciparum AMA1 (3D7) - RON2 peptide interaction; AlphaScreen AMA1-biotinylated RON2 peptide binding; Potency, µM (highest dose often 58.2 µM), without a hit: at the top dose activity change, negative = inhibition, usual class: inhibitors; 360,000 compounds, 0.2% hits;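 also: 0% = vehicle wells and -100% = peptide control; nearly all actives have a fitted effect of over 45% in size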
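AMA1 (3D7) with his tag at 25 nM final met compounds first, then biotinylated RON2 peptide at 25 nM; detection used donor plus acceptor beads, 10 µg/mL apiece, read by AlphaScreen after 30 min at room temperature.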
HCV inhibitor = qHTS Assay for Inhibitors of Hepatitis C Virus (HCV); AID 651820, 2012; 340,000 compounds, 3.4% hits; Huh7.5.1 HCVcc-Cre infection, luciferase reporter, 44 h; Potency, µM (doses to about 41.8 µM), for inactives: top-dose activity change, negative = inhibition, hits mostly inhibitors; also: % is scaled to controls: 0 for no effect and ±100 for the full control effect
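After 44 h co-culture of compound, cells and HCVcc-Cre (~0.5 moi), substrate is added for 15 min at room temperature and luciferase measured over 15 sec. Cells were seeded at 1,000/well and pre-cultured 4 h.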
NS1 inh = qHTS Assay for Inhibitors of Influenza NS1 Protein Function; Potency, µM (top dose mostly 46.1 µM), for the others: top-dose activity, positive = more growth; 270,000 compounds, 0.4% hits; AID 2326, 2010; calls by dose curve; also: actives are rising curves; nearly all actives have a fitted effect of over 50% in size
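Growth recovery, yeast-based: influenza A NS1 expressed in S. cerevisiae causes slow growth, and suppressors are detected by OD600. The parent strain without NS1 is used as positive control.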
Pf growth 96h = Primary qHTS for delayed death inhibitors of the malarial parasite plastid, 96 hour incubation; P. falciparum luciferase reporter growth, 96 h; 320,000 compounds, 6.9% hits; Potency, µM (top dose mostly 28.7 µM), for the others: top-dose activity change, negative = inhibition, hits mostly inhibitors; also: % is scaled to controls: 0 for no effect and ±100 for the full control effect
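P. falciparum expressing integrated firefly luciferase, in erythrocytes at 2% hematocrit, 0.05% parasitemia, incubated with compounds 96 h at 37 C, 5% CO2. Growth inhibition read as loss of luminescence; two-generation exposure targets delayed-death apicoplast inhibitors.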
SARS PLpro yeast = qHTS of Yeast-based Assay for SARS-CoV PLP. S. cerevisiae expressing SARS-CoV PLpro, growth rescue. Potency, µM (series often up to 32.9 µM), inactives show top-dose activity, positive = growth rescue, hits mostly activators. 330,000 compounds, 0.19% hits. AID 485353, 2010; calls by dose curve; also: 0% is about no effect; nearly all actives have a fitted effect of over 55% in size
Pf growth 48h = Primary qHTS for delayed death inhibitors of the malarial parasite plastid, 48 hour incubation; 310,000 compounds, 5.9% hits; P. falciparum luciferase growth in erythrocytes, 48 h; AID 504832, 2011; Potency, µM (highest dose often 28.7 µM), for the others: top-dose activity change, negative = inhibition, usual class: inhibitors; also: % is scaled to controls: 0 for no effect and ±100 for the full control effect
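Firefly luciferase activity from engineered P. falciparum reports growth; inhibitors lower the luminescent signal. Cultures contained 2% hematocrit erythrocytes at 0.1% final parasitemia.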
The depositor's hits bear a star. Unless noted, calls follow the shape of the dose curve; as a rule, active = well fitted curve in the direction sought with a large enough effect; inconclusive = small, poorly fitted or top-dose-only effect, or another doubt; inactive = no such curve, though single readings can be large; an effect the other way counts as inactive or inconclusive. Potency is read from the fitted curve at half-maximal effect.

CC(C)(C)c1ccc(C(=O)NC(=S)N2CCOCC2)cc1 was read as AMA1-RON2 inh 123%, HCV inhibitor 11%, NS1 inh 1%, Pf growth 96h 2.6µM*, SARS PLpro yeast 4% and Pf growth 48h -80%.
Screening CCOc1ccc(CNC(=O)c2ccc(Sc3ccc(C)cc3)c(NC(C)=O)c2)cc1OC returned AMA1-RON2 inh -2%, HCV inhibitor inconclusive, NS1 inh -9%, Pf growth 96h 12µM*, SARS PLpro yeast -3% and Pf growth 48h 14%.
`COc1ccc(NC(=O)C(C)N2C(=O)C3CC=C(Cl)CC3C2=O)cc1` (configuration not stated) gave AMA1-RON2 inh -6%, NS1 inh 16%, Pf growth 96h 0%, SARS PLpro yeast -5% and Pf growth 48h 7%.
For Cc1ccc2nc3c(cc2c1)CC1(C(=O)N(C)C(=O)N(C)C1=O)C1CCCCN31 (configuration not stated) the results were AMA1-RON2 inh 19%, HCV inhibitor inconclusive, NS1 inh -22%, SARS PLpro yeast 3% and Pf growth 48h 43%.
Screening CC(C)C1C(C#N)=C(N)Oc2n[nH]c(-c3ccccc3)c21 (configuration not stated) returned AMA1-RON2 inh -4%, HCV inhibitor -3%, NS1 inh 0%, Pf growth 96h -15%, SARS PLpro yeast 6% and Pf growth 48h -21%.
`Cn1ncc2c(O/N=C(\N)c3ccc(C(C)(C)C)cc3)ncnc21` gave AMA1-RON2 inh 4%, HCV inhibitor 5.6µM*, NS1 inh -72%, Pf growth 96h inconclusive, SARS PLpro yeast -20% and Pf growth 48h inconclusive.
`COCCNC(=S)N1CCc2cc(OC)c(OC)cc2C1c1cccs1` (configuration not stated) gave AMA1-RON2 inh -6%, HCV inhibitor 5%, Pf growth 96h 5.9µM*, SARS PLpro yeast 1% and Pf growth 48h 2.9µM*.
For CCOC(=O)C1CCCN(S(=O)(=O)c2cc(Br)cc3c2N(C(C)=O)CC3)C1 (configuration not stated) the results were AMA1-RON2 inh 4%, HCV inhibitor inconclusive, NS1 inh -28%, Pf growth 96h inconclusive, SARS PLpro yeast -2% and Pf growth 48h 3.7µM*.
For C/C(=N\NC(=S)NCc1ccccc1)c1cccs1 the results were AMA1-RON2 inh -15%, HCV inhibitor inconclusive, Pf growth 96h inconclusive, SARS PLpro yeast -1% and Pf growth 48h -23%.
`Cc1ccc2[nH]c3c(N4CCN(Cc5ccc6c(c5)OCO6)CC4)ncnc3c2c1` gave NS1 inh -7%, SARS PLpro yeast 3% and Pf growth 48h inconclusive.
For CCOC(=O)c1c(/N=C/c2ccc(C)cc2O)sc2c1CCC2 the results were AMA1-RON2 inh 6%, HCV inhibitor inconclusive, NS1 inh 3%, Pf growth 96h 37%, SARS PLpro yeast 5% and Pf growth 48h 6%.
`COc1ccc(NS(=O)(=O)c2cccc(C(=O)Nc3ccccc3C(=O)O)c2)cc1` gave AMA1-RON2 inh -7%, HCV inhibitor 6%, NS1 inh inconclusive, Pf growth 96h -26%, SARS PLpro yeast 2% and Pf growth 48h 2%.
Screening O=C(NC1CCCCC1)N1CCNCC1 returned AMA1-RON2 inh 3%, HCV inhibitor 20%, NS1 inh -12%, Pf growth 96h -16%, SARS PLpro yeast -10% and Pf growth 48h 40%.
Screening Cc1ccc(/C=N/N2C(=S)SC(C)(C)C2N(O)C(=O)Nc2ccc([N+](=O)[O-])cc2)cc1 (configuration not stated) returned AMA1-RON2 inh 0%, HCV inhibitor 11µM*, NS1 inh -26%, Pf growth 96h inconclusive, SARS PLpro yeast -2% and Pf growth 48h inconclusive.
Screening Cc1cccc(S(=O)(=O)N(C)C[C@@H]2OCc3cn(nn3)CCCC(=O)N([C@H](C)CO)C[C@H]2C)c1 returned AMA1-RON2 inh -2%.
For COc1ccc(OCCn2c(C)c(/C=N/n3cnnc3)c3ccccc32)cc1 the results were AMA1-RON2 inh 2%, HCV inhibitor -17%, NS1 inh 7%, Pf growth 96h 12µM*, SARS PLpro yeast -3% and Pf growth 48h inconclusive.
`Cc1cc(C)cc(OC(C)C(=O)Nc2ccccc2C(=O)NCc2cccnc2)c1` (configuration not stated) gave AMA1-RON2 inh -9%, HCV inhibitor inconclusive, NS1 inh -6%, Pf growth 96h inconclusive, SARS PLpro yeast -3% and Pf growth 48h inconclusive.
For CC(=O)Nc1cccc(C(=O)Nc2cccc3ncccc23)c1 the results were AMA1-RON2 inh 8%, HCV inhibitor -29%, NS1 inh 12%, Pf growth 96h 70%, SARS PLpro yeast -3% and Pf growth 48h 35%.
`CCn1nc(C)c(CN2CCC(n3nccc3NC(=O)Cc3ccccc3)CC2)c1C` gave AMA1-RON2 inh 0%, NS1 inh 13%, Pf growth 96h 12µM*, SARS PLpro yeast -7% and Pf growth 48h -10%.
`CCNC(=O)NC(=O)COC(=O)C1CSC2(C)CCC(=O)N12` (configuration not stated) gave AMA1-RON2 inh 1%, HCV inhibitor 4%, Pf growth 96h inconclusive, SARS PLpro yeast 0% and Pf growth 48h inconclusive.
Cc1n[nH]c(C)c1S(=O)(=O)N1CCCC(C(=O)N2CCN(c3ccc(Cl)cc3)CC2)C1 (configuration not stated) was read as AMA1-RON2 inh -5%, HCV inhibitor inconclusive, NS1 inh 3%, Pf growth 96h 1%, SARS PLpro yeast 5% and Pf growth 48h 6.6µM*.
`COc1ccc(CCNC(=O)CCCc2ccccc2)cc1` gave AMA1-RON2 inh 4%, HCV inhibitor -18%, NS1 inh -16%, Pf growth 96h 10µM*, SARS PLpro yeast -1% and Pf growth 48h 7%.
`C=CCn1c(CSc2nc3ccccc3s2)nnc1SCC(=O)NCc1ccccc1` gave AMA1-RON2 inh -1%, HCV inhibitor -1%, NS1 inh -10%, Pf growth 96h 10µM* and SARS PLpro yeast -2%.
